According to the supplement of paper PMC13380429:

Test system: Vero E6 infected with SARS-CoV-2
Experiment: inhibition of SARS-CoV-2 cytopathic effect; higher = more antiviral protection, active = above 15
Details: 48 h

Measured: inhibition of SARS-CoV-2 cytopathic effect

N#C/C(=C\c1ccc(O)c(O)c1)C(=O)NCc1ccccc1
inactive: 1 nM 5.06% | 8.33 nM 3.47% | 100 nM 7.47% | 833.33 nM 0.08% | 10000 nM 5.05%

NC(=S)N/N=C/c1ncccc1N [triapine]
inactive: 1 nM 2.87% | 8.33 nM -0.48% | 100 nM 4.4% | 833.33 nM 3.25% | 10000 nM -6.06%

NC(CO)C(=O)NNCc1ccc(O)c(O)c1O (stereo not given) [benserazide]
inactive: 1 nM -1.48% | 8.33 nM 3.19% | 100 nM 2.6% | 833.33 nM -3.13% | 10000 nM -4.67%

COc1ccc(C(=O)N2CCCC2=O)cc1 [aniracetam]
inactive: 1 nM 0.63% | 8.33 nM 0.43% | 100 nM 0.75% | 833.33 nM 0.1% | 10000 nM 0.6%

Cc1cc(C(=O)N2Cc3cnn(C)c3Nc3ccccc32)ccc1CNC(=O)N1CCC[C@H]1C(=S)N1CCCN(C)CC1
inactive: 1 nM -0.76% | 8.33 nM -1.38% | 100 nM -3.62% | 833.33 nM -1.74% | 10000 nM -2.86%

N#Cc1ccncn1 [4-pyrimidinecarbonitrile]
inactive: 1 nM 3.43% | 8.33 nM 1.7% | 100 nM 4.16% | 833.33 nM 0.49% | 10000 nM -3.8%

CC(C)(C)C(=O)OCOC(=O)[C@@H]1N2C(=O)[C@@H](NC(=O)[C@H](N)c3ccccc3)[C@H]2SC1(C)C [pivampicillin]
inactive: 1 nM 3.04% | 8.33 nM 3.24% | 100 nM 2.48% | 833.33 nM 0.64% | 10000 nM -3.25%

CCN1CCN(c2cc3c(cc2F)c(=O)c(C(=O)O)cn3C2CC2)CC1 [enrofloxacin]
inactive: 1 nM 2.85% | 8.33 nM 4.7% | 100 nM 2.54% | 833.33 nM 2.88% | 10000 nM 5.39%

COC1(C[S@@+]([O-])c2ccccc2)CCN(CCc2c[nH]c3ccc(F)cc23)CC1
inactive: 1 nM 1.49% | 8.33 nM 4.84% | 100 nM 3.16% | 833.33 nM 1.05% | 10000 nM -2.13%

N.N.[Cl][Pt][Cl] [cisplatin]
inactive: 1 nM 1.16% | 8.33 nM 0.86% | 100 nM 0.61% | 833.33 nM 3.21% | 10000 nM 1.76%

COc1ccc2cc(-c3nc(-c4ccc([S+](C)[O-])cc4)[nH]c3-c3ccncc3)ccc2c1 (stereo not given) [tie2-kinase-inhibitor]
inactive: 1 nM 5.39% | 8.33 nM 5.15% | 100 nM 0.64% | 833.33 nM 1.97% | 10000 nM 9.27%

CC(=O)NNC(=O)N1Cc2ccccc2Oc2ccc(Cl)cc21
inactive: 1 nM -0.04% | 8.33 nM 1.22% | 100 nM -0.93% | 833.33 nM -0.99% | 10000 nM -2.14%

O=C(O)C(=O)c1cn(Cc2ccccc2)c2ccc(-c3ccc(OC(F)(F)F)cc3)cc12 [tiplaxtinin]
inactive: 1 nM 2.16% | 8.33 nM 2.56% | 100 nM 3.44% | 833.33 nM 2.13% | 10000 nM 4.09%

Cc1ccc2c(c1CCC(=O)O)CC[C@@H](NS(=O)(=O)c1ccc(Cl)cc1)C2 [terutroban]
inactive: 1 nM -4.39% | 8.33 nM -2.46% | 100 nM -5.1% | 833.33 nM -1.42% | 10000 nM 0.09%

CCNCCS(=O)(=O)NC[C@@]1(c2ccccc2)SC(NC(=O)C(C)(C)C)=NN1C(=O)C(C)(C)C [litronesib]
inactive: 1 nM 2.17% | 8.33 nM 5.24% | 100 nM 2.46% | 833.33 nM 0.96% | 10000 nM 0.39%

CC(C)(C)NCC(O)COc1cccc2c1CCC(=O)N2 (stereo not given) [carteolol]
inactive: 1 nM 2.16% | 8.33 nM 1.11% | 100 nM 0.54% | 833.33 nM 2.62% | 10000 nM -0.66%

Cc1cc2cc3c(C)cc(=O)oc3c(C)c2o1 [trioxsalen]
inactive: 1 nM 1.96% | 8.33 nM 2.74% | 100 nM 0.65% | 833.33 nM 3.62% | 10000 nM -0.06%

CCc1ccccc1OC[C@@H](O)CN[C@H]1CCCc2ccccc21
inactive: 1 nM -1.78% | 8.33 nM -0.44% | 100 nM -3.44% | 833.33 nM -0.6% | 10000 nM -4.25%

CN[C@H]1C(=O)N[C@@H]2Cc3ccc(cc3)Oc3cc4cc(c3O[C@@H]3O[C@H](C(=O)O)[C@@H](O)[C@H](O)[C@H]3NC(=O)CCCCCCCCC(C)C)Oc3ccc(cc3Cl)[C@@H](O)[C@@H]3NC(=O)[C@H](NC(=O)[C@@H]4NC(=O)[C@@H](NC2=O)c2cc(cc(O)c2Cl)Oc2cc1ccc2O)c1ccc(O)c(c1)-c1c(O[C@H]2O[C@H](CO)[C@@H](O)[C@H](O)[C@@H]2O)cc(O)cc1[C@@H](C(=O)NCCCN(C)C)NC3=O [dalbavancin]
inactive: 1 nM -5.95% | 8.33 nM -0.74% | 100 nM -2.73% | 833.33 nM -0.14% | 10000 nM 1.46%
